From PubChem BioAssay (NCATS)
Inconclusive results are not listed. Values without a mark were called inactive. The source made the active and inactive calls. Calls come from the whole dose curve; as a rule, active = well fitted inhibition curve with a large enough effect; inconclusive = small, poorly fitted or top-dose-only effect; inactive = flat fitted curve, though single readings scatter. Where a SMILES comes first, the peptide text is derived from it. The star is where a group is joined. Cbz = O=C(OCc1ccccc1)*; CH2Cl = ClC*

Test system: HEK293
Assay: Cytotoxic Profiling of Annotated Libraries Using Quantitative High-Throughput Screening (AID 1296008); note: nearly all actives have a fitted effect of over 60% in size
Details: Five cell lines viability, CellTiter-Glo ATP luminescence, 48-72 h; max response: hits give low values
Method in brief: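 Compounds were pin-transferred onto cells and incubated 48 or 72 hr at 37 degree Celsius, 95% humidity. CellTiter-Glo was added, plates sat 10 min at room temperature, then ATP-coupled luminescence was imaged as the viability read-out.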
% is set by controls: 0 for no effect and ±100 for the full control effect; potency is the fitted concentration of half-maximal effect.

SMILES	Potency	max response
C=CC(=O)N1CCN(C(=O)CNc2cc(-c3ccccc3Cl)c(Cl)cc2OC)CC1	18.4 µM (active)	
CC(C)C[C@H](NC(=O)CNC(=O)OCc1ccccc1)C(=O)N[C@@H](Cc1ccccc1)C(=O)CCl (Cbz-Gly-Leu-Phe-CH2Cl)	9.2 µM (active)	
CCCCCCCCn1cc(CN(CC)CC)c2cc(-c3cnc(N)nc3)ccc21	16.4 µM (active)	
Cc1nc(Nc2cnn(C3CCNCC3)c2)nc2c1N(C)C(=O)c1cc3ccccc3cc1N2C	25.9 µM (active)	
C=CS(=O)(=O)NC1CCN(C(=O)CNc2cc(I)c(Cl)cc2OC)CC1	8.2 µM (active)	
C=C(C=O)[C@]1(O)C[C@@]2(C)C(=CC1=O)C=C[C@H](OC(=O)/C=C/C=C/[C@H](C)CC)[C@@H]2C	3.99 µM (active)	
Cn1sc(=O)n(Cc2ccccc2)c1=O	6.51 µM (active)	
Cc1cc(-c2nc3cc(F)ccc3s2)ccc1NC(=O)[C@@H](N)CCCCN	14.6 µM (active)	
CCCCCCCCC(=O)N[C@H](CN1CCCC1)[C@H](O)c1ccc2c(c1)OCCO2	7.31 µM (active)	
C/C1=C\CCC2=CC(OC2=O)C(C)(C)/C=C/C1=O (configuration not stated)	6.51 µM (active)	
O=C(NC1(c2ccccc2)CC1)c1c(CN2CCC(N3CCCCC3)CC2)c(-c2cccc(C(F)(F)F)c2)nc2cc(Br)ccc12	14.6 µM (active)	
Cc1cc2occ(CN(C)CCN(C)Cc3cn(-c4cccc(C(F)(F)F)c4)c4ccccc34)c(=O)c2cc1C	8.2 µM (active)	
FC(F)(F)c1ccc(CNc2ccc(Cc3c[nH]c4ncc(Cl)cc34)cn2)cn1	26.3 µM (active)	
C=C1CC2[C@@]3(C)C=CC(=O)C(C)(C)C3=C(O)C(=O)[C@@]2(C)C2(C(=O)OC)C(=O)C(C)OC(=O)[C@@]12C (some centres not stated)	7.96 µM (active)	
Cc1cc(N2CCN(C(=O)Oc3ccc(-c4ccccc4)cn3)CC2)c2ccccc2n1	8.2 µM (active)	
Nc1cccc(CNC(=O)c2ccc(Oc3ccc(OCc4cccc(F)c4)cc3)nc2)c1	11.6 µM (active)	

SMILES	Potency	max response
Cn1ncc(Cl)c1-c1cc(C(=O)NC(CN)Cc2ccc(F)c(F)c2)oc1Cl (configuration not stated)	0.231 µM (active)	
C=C1C(=O)O[C@@H]2C[C@@]3(C)CCCC(=C)[C@]3(O)C[C@H]12	13 µM (active)	
CCC(C(C)O)n1ncn(-c2ccc(N3CCN(c4ccc(OCC5COC(Cn6cncn6)(c6ccc(F)cc6F)C5)cc4)CC3)cc2)c1=O (configuration not stated)	5.8 µM (active)	
N#CC(CCCN1CCC(O)(c2ccc(Cl)cc2)CC1)(c1ccccc1)c1ccccc1		-108%
CC(OC1OCCN(Cc2n[nH]c(=O)[nH]2)C1c1ccc(F)cc1)c1cc(C(F)(F)F)cc(C(F)(F)F)c1 (configuration not stated)	11.6 µM (active)	
CC(=O)OC1[C@H]2[C@@H](C[C@@H](C)[C@@H]3C=CC(=O)[C@@]13C)OC(=O)[C@@H]2C (some centres not stated)	16.4 µM (active)	
Cc1ccc(NC(=O)C(C)C)cc1C1CCN(Cc2ccc(Oc3ccc(F)c(F)c3)cc2)CC1	13 µM (active)	
C/C=C(\C)C(=O)O[C@H]1C=C(CO)C(=O)[C@H](OC(C)=O)[C@H]1C(C)C	8.05 µM (active)	
Cn1ncc(Cl)c1-c1cc(C(=O)N[C@H](CN)Cc2ccc(F)c(F)c2)oc1Cl	0.366 µM (active)	
N#Cc1cc(CN2CCC(Nc3ncnc4sc(Cl)cc34)CC2)ccc1F	14.6 µM (active)	
N#C/C(=C1\Nc2ccccc2S1)c1ccnc(NCCc2cccnc2)n1	7.31 µM (active)	
CN(C)C(=O)COC(=O)c1cc(-c2ccc(C3CCNCC3)cc2)c2ccc(-c3ccc(C(F)(F)F)cc3)cc2c1	4.61 µM (active)	
CC1(C)CC[C@]23CO[C@@]4(CCC5[C@@]6(C)CC[C@H](O[C@@H]7OC[C@H](O[C@@H]8O[C@H](CO)[C@@H](O)[C@H](O)[C@H]8O[C@@H]8OC[C@@H](O)[C@H](O)[C@H]8O)[C@H](O)[C@H]7O[C@@H]7O[C@H](CO)[C@@H](O)[C@H](O)[C@H]7O)[C@@](C)(CO)C6CC[C@@]5(C)[C@]4(C)C[C@H]2O)[C@@H]3C1 (some centres not stated)	3.48 µM (active)	
C=C1C(=O)OC2C(OC(=O)C=C(C)C)C(C)=C3C(=O)C=C(C)C3C(O)C12 (configuration not stated)	6.4 µM (active)	
Cc1[nH]c(/C=C2\C(=O)Nc3ccc(F)cc32)c(C)c1C(=O)NCCN1CCCC1	14.6 µM (active)	
COc1ccc(CNc2nc(N(CCO)CCO)nc3c2ncn3C(C)C)cc1	4.61 µM (active)	
